Measurements from PubChem BioAssay AID2391 (Southern Research Specialized Biocontainment Screening …, 2010).
Screen size: about 310,000 compounds; about 410 (0.13%) were called active. About 2% were inconclusive and are not listed. No rule for the calls is given here. A selection follows. Potency and affinity values are given separately.

Assay: RSV antiviral activity via CPE protection, HEp-2 cells, primary 10 µM value included (AID 2391)
Conditions: RSV-induced CPE inhibition, at 10 µM, stronger effect = higher value

CPE inhibition, inactive:
CCN(CC)C1=N/C(=C\c2ccco2)C(=O)N1c1ccccc1 2.62%
CCSC1=N/C(=C\c2ccccc2)C(=O)N1c1ccc(OC)cc1 2.7%
CN(C(=O)CCCN1C(=O)c2ccccc2C1=O)C1CCCCC1 2.46%
COc1ccc(CNC(=O)Nc2cc(C)ccc2C)cc1 2.36%
O=C1CCC([N+](=O)[O-])C(c2ccc(Cl)c([N+](=O)[O-])c2)N1 (stereo not drawn) -2.01%
O=C1CCSc2ccc(Cl)cc2N1Cc1ccc(Cl)cc1 45.3%
O=C1CCSc2ccc(Cl)cc2N1Cc1ccccc1 1.94%
Cc1ccc(S(=O)(=O)CCC(=O)Nc2sccc2C#N)cc1 0.59%
COC(=O)Cc1ccc(NC(=S)N2CCN(c3ccc(OC)cc3)CC2)cc1 13.6%
COc1ccc2nc(NC(=O)c3ccccc3C(=O)O)sc2c1 1.92%
COc1ccc2nc(NC(=O)c3ccccc3F)sc2c1 3.79%
Cc1ccc(S(=O)(=O)N2[C@@H](c3ccc(F)cc3)C(C(=O)O)=CC[C@H]2c2cccc(Cl)c2)cc1 1.86%
CCc1cc(S(=O)(=O)N2CCN(C(=O)c3ccco3)CC2)ccc1OC 3.94%
C=CCN(Cc1nc(-c2cc(OC)ccc2OC)oc1C)C1CCS(=O)(=O)C1 (stereo not drawn) -0.75%
Fc1ccccc1C1c2[nH]c3ccccc3c2CCN1Cc1cccn1-c1ncccn1 (stereo not drawn) 16.6%
CCOc1ccc(C2c3[nH]c4ccccc4c3CCN2Cc2cccn2-c2ncccn2)cc1 (stereo not drawn) 43.1%
CC(C)(C)c1ccc(-c2nc(C#N)c(NCc3cccnc3)o2)cc1 0.34%
COc1ccc(C(C)(C)C)cc1NC(=O)c1ccc[n+]([O-])c1 0.85%
O=C(NCc1ccccc1)c1ccc[n+]([O-])c1 0.02%
CC(=O)C1=C(O)C(=O)N(c2nccs2)C1c1ccc(F)cc1 (stereo not drawn) 1.72%
O=c1/c(=C\c2ccc(F)cc2)sc2n1CCCN=2 0.07%
Cc1cccnc1Nc1nc(-c2ccc(F)cc2)cs1 14.5%
Cc1ccc2cc3cc(C(=O)N4CCCCCC4)oc3nc2c1 58.9%
CCCCN(C)C(=O)c1cc2cc3ccc(OC)cc3nc2o1 12.1%
COc1ccc2cc3cc(C(=O)N4CCCCCC4)oc3nc2c1 5.67%
Cc1ccc2cc3cc(C(=O)NC4CCCCC4)oc3nc2c1 4.34%
COc1ccc2cc3cc(C(=O)N4CCCC(C)C4)oc3nc2c1 (stereo not drawn) -0.12%
CCCCN(CC)C(=O)c1cc2cc3ccc(OC)cc3nc2o1 20.6%
CCOc1cc(/C=N/N=C2/NC(=O)C(CC(=O)O)S2)ccc1OCc1ccc(Cl)cc1 (stereo not drawn) 2%
COc1ccc(/C=N/N=C2/NC(=O)C(CC(=O)O)S2)cc1OCc1ccc(Cl)cc1Cl (stereo not drawn) 1.42%
CC(C)NC(=O)CCNC(=O)c1ccc(F)cc1 0.45%
CCCCCCC(C)n1[nH]c(=O)c2c(C)cc(C)nc21 (stereo not drawn) 6.56%
O=C(NC1=NCCS1)c1cc(-c2ccc(F)cc2)nc2ccccc12 8.35%
O=C(NC1=NCCS1)c1cc(-c2cccnc2)nc2ccccc12 3.02%
COCCCNC(=O)c1cc(-c2cccnc2)nc2ccccc12 1.57%
COc1cccc(-c2cc(C(=O)Nc3ccncc3)c3ccccc3n2)c1 18.1%
COCCNC(=O)COC(=O)c1cc(-c2ccc(OC)cc2)nc2ccccc12 2.44%
O=C(Nc1ncccn1)c1cc(-c2cccc(Br)c2)nc2ccccc12 10.3%
Cc1ccc2nc(SCc3cn4cccnc4n3)[nH]c2c1 0.92%
CC(C(=O)Nc1cccc([N+](=O)[O-])c1)n1nnc2ccccc21 (stereo not drawn) -0.02%
CCC1Sc2ccc(S(=O)(=O)CCC(=O)Nc3c(Cl)cc(OC)cc3OC)cc2NC1=O (stereo not drawn) 12.2%
Cc1ccc(N2CCN(C(=O)NC3CCCCC3)CC2C)cc1 (stereo not drawn) 3.66%
COc1ccc(NC(=O)NCCCN2CCN(c3ccccc3F)CC2)cc1 -2.01%
CCOc1ccc(C(=O)CN2C(=O)NC3(CCCCCC3)C2=O)cc1 1.63%
COc1cc2c(cc1OC)C(C)N(C(=O)/C=C/c1cc(OC)c(OC)c(OC)c1)CC2 (stereo not drawn) 1.08%
COc1cc2c(cc1OC)C(C)N(C(=O)c1ccc(Br)o1)CC2 (stereo not drawn) 4.76%
COc1cc2c(cc1OC)C(C)N(C(=O)c1ccc(C)o1)CC2 (stereo not drawn) 3.08%
COc1cc2c(cc1OC)C(C)N(C(C)=O)CC2 (stereo not drawn) -1.08%
Cc1ccc(NC(=O)c2c(F)cccc2Cl)cc1S(=O)(=O)N1CCOCC1 2.31%
COc1ccc(N2C(=O)C(CC(=O)Nc3ccccc3)N(Cc3ccccn3)C2=S)cc1 (stereo not drawn) 4.08%
CCOc1ccc(NC(=O)CC2C(=O)N(c3ccccc3)C(=O)N2Cc2ccccn2)cc1 (stereo not drawn) 3.73%
CCOc1ccc(NC(=O)CC2C(=O)N(c3ccc(OC)cc3)C(=S)N2Cc2ccccn2)cc1 (stereo not drawn) -1.46%
CCOc1ccc(NC(=O)CC2C(=O)N(c3ccccc3)C(=S)N2Cc2ccccn2)cc1 (stereo not drawn) 7.95%
CCCCCc1cc(=O)oc2c(C(CCN3CCCCC3)c3ccc(OC)cc3)c(OC)cc(OC)c12 (stereo not drawn) -3.75%
C[C@@]12C(=O)N(c3ccc(F)cc3)C(=O)N1[C@@H]1c3ccccc3OC[C@@H]1[C@H]2c1ccccc1 6.7%
COc1cccc2c1c(NC(=O)c1cc(C)on1)nn2C 2.09%
COc1cccc2c1c(NC(=O)Nc1ccc(F)cc1F)nn2C 1.98%
CC(=O)Nc1ccc(NC(=O)C2CCC(N3C(=O)C4C5C=CC(C6CC56)C4C3=O)CC2)cc1 (stereo not drawn) 1.77%
CC(C(=O)N1CCCC1)N1CCN(S(=O)(=O)c2ccc(C(C)(C)C)cc2)CC1 (stereo not drawn) 0.2%
Cc1ccc(CSCC(=O)Nc2ccccc2F)cc1 0.6%
Cc1c(NC(=O)CSCc2ccccc2)cccc1C(=O)O -0.3%
O=C(CSc1nc2ccccc2s1)N/N=C/c1ccco1 0.58%
Cn1cccc1Cc1nnc(SCC(=O)Nc2ccc3c(c2)OCCO3)n1-c1ccc(F)cc1 0.23%
Cc1ccc(C(=O)N[C@H](C(=O)OCC(=O)Nc2cccc(S(N)(=O)=O)c2)C(C)C)cc1 -0.34%
O=C(NC1CCCCC1)c1ccc(N2CCCC2=O)cc1 2.08%
Cn1ncc(Br)c1C(=O)N1CCOCC1 3.84%
O=C(CNC(=O)c1ccccc1F)NCCOc1ccccc1Cl 0.24%
CC1CCN(C(=O)COc2ccccc2F)CC1 4.04%
COC(=O)c1cc(S(=O)(=O)N2CCC(C)CC2)ccc1F 0.31%
O=C(NCCOc1ccccc1Cl)C(=O)NCCOc1ccccc1Cl 3.63%
CCN1C(=O)[C@H]2[C@@H](c3ccc(C)cc3)N3C(=O)N(c4cccc(Cl)c4)C(=O)[C@@]3(CC(C)C)[C@H]2C1=O 3.11%
N#Cc1ccc(CSc2nnc(-c3cccnc3)n2-c2ccccc2)cc1 0.49%
Cc1ccc2c(C)c(C(=O)N3CCN(Cc4ccccn4)CC3)oc2c1C 1.72%
Cc1ccc2c(C)c(C(=O)N3CCN(c4cnccn4)CC3)oc2c1C 16.7%
CC(C)N(CCO)Cc1nc(C(c2ccccc2)c2ccccc2)no1 -0.29%
Cc1c(C(=O)NCC2CCCO2)oc2ccc(Br)cc12 (stereo not drawn) 3.18%
O=C(NCc1ccccc1)c1ccc(NC(=O)C2CCCO2)cc1 (stereo not drawn) 0.29%
Cc1ccc(-n2c(SCC(=O)N3CC(=O)Nc4ccccc43)nc3ccccc3c2=O)cc1 3.64%
O=C1CN(C(=O)CSc2nc3ccccc3c(=O)n2Cc2ccc(F)cc2)c2ccccc2N1 16.3%
O=C(COC(=O)CNC(=O)c1ccc(Cl)cc1)NC1CCCCCC1 -0.18%
CCOCCCNC(=O)C1CCCN1C(=O)NC1CCCCC1 (stereo not drawn) 1.83%
CCOC(=O)N/N=C(\C)c1cccs1 -0.75%
Nc1ccc(-c2nc3ccccc3o2)cc1 2.51%
Nc1ccc(-c2nc3ccccc3[nH]2)cc1 -0.76%
Cc1ccc(S(=O)(=O)Nc2ccc3nc(-c4cccn4C)[nH]c3c2)cc1 2.21%
O=C(NC(=S)Nc1ccc(S(=O)(=O)Nc2nccs2)cc1)C1CC1 -0.1%
O=C(Nc1ccc(S(=O)(=O)Nc2nccs2)cc1)C1CCCCC1 1.14%
O=C(c1cccc(N2C(=O)C3C4C=CC(C4)C3C2=O)c1)N1CCN(c2ccccc2F)CC1 (stereo not drawn) 1.69%
O=C(c1cccc(N2C(=O)C3C4C=CC(C4)C3C2=O)c1)N1CCN(c2ccccc2)CC1 (stereo not drawn) 3.62%
Cc1ccc(S(=O)(=O)NCCC(=O)NCC(c2ccc(F)cc2)N2CCOCC2)cc1 (stereo not drawn) -0.75%
COc1ccc(CNC(=S)Nc2cccc(OC)c2)cc1 0.93%
CCOc1cc(S(=O)(=O)N(CC)CC)ccc1Br 0.38%
COc1ccccc1CNC(=O)CN(C)S(=O)(=O)c1ccc(Br)s1 3.3%
